According to the supplement of paper PMC3334620:
The full ranking holds about 33,000 sequences; the median of “E-score (-0.5 to 0.5)” is about -0.0014, and the highest 2% start at about 0.25. Many of the other results were omitted from the sample, so the highest values are more common in it than they were.

These sequences were tested against T1, Cad1 (UniProt P24813) (assay: PBM E-score (8-mer binding enrichment) (E-score (-0.5 to 0.5)); higher = stronger / more preferred TF binding). Conditions: protein concentration: 100 nM; construct: GST-full length.
T1 sequence: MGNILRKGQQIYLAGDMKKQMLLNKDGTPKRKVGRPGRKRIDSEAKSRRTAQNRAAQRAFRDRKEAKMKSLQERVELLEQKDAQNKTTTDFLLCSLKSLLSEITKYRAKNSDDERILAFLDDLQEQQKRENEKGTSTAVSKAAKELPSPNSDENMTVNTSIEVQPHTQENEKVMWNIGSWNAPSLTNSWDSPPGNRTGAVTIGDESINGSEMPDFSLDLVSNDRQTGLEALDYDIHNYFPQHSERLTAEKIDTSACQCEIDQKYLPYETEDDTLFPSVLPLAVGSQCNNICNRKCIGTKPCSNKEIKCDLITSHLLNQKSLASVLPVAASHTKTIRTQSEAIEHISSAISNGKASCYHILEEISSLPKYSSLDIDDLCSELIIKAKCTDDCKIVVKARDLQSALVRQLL
Outline: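 The E-score, a modified Wilcoxon-Mann-Whitney statistic, was computed by the Universal PBM Analysis Suite for every ungapped eight-base word pooled with its reverse complement. Scans behind it were normalised with masliner after bound GST-tagged yeast transcription factors were detected with fluorescent anti-GST. The proteins, at about 100-200 nM, had been applied to universal all-10-mer Agilent arrays made double-stranded by primer extension.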

Sequence | PBM E-score
GGTTACTA | 0.0723
AAAATAAT | 0.314
GGACAAAA | 0.0884
GCTTACCC | 0.034
AATATAAA | 0.251
GGCTGACA | 0.313
ATGTCACC | 0.0545
AATTTGTA | 0.196
CGTTATAA | 0.163
GCGCGCTA | 0.326
AAGAACCA | -0.00253
GAACTATA | 0.09
GCGCGCGC | 0.417
ATTATGTC | 0.181
TAATCCAA | 0.255
GATAGTAA | 0.156
CAGCGGGC | 0.00044
AATGCGCG | 0.305
CAGCTGAG | 0.0708
GGCGCTAA | -0.0255
AAATATTA | 0.298
CATGCATG | 0.252

Sequence | PBM E-score
AAGTCGAA | -0.0588
ACACAACT | 0.0775
AATATCAA | 0.138
CAATAACA | -0.0158
AATCGACC | -0.051
CTGAGTAA | 0.254
ACCGTGTA | 0.00454
ATCTTCAC | -0.0332
ACGGCGCC | 0.139
CCAGTTTC | -0.155
GAATCAAC | 0.264
ACTCCGTA | -0.228
AGTAAGCA | 0.241
CCGCGCTC | 0.097
TCTAATCA | 0.181
AAGTCTAG | -0.155
CTTACATA | 0.278
AATAGCGC | 0.269
ATACATAT | 0.286
GCTGAGCC | -0.119
TACATATA | 0.252
CCTCAATC | 0.0973

Sequence | PBM E-score
AGCACACT | -0.0625
AGCATGCC | -0.111
AAGTAAGA | -0.215
ACTATTAA | 0.123
ATTACGTG | 0.163
TACAGTAA | 0.0528
CCCGTTCG | 0.016
AACGAGCA | -0.0102
GAAATTCA | 0.169
GTTAGTGA | -0.0153
CTTAATGA | 0.00816
GTGACCAA | 0.0231
CCAACGCA | 0.0411
GACTACGA | -0.0382
CACAAATG | -0.0179
GACATTCC | -0.0262
GACAAGAA | 0.0396
AGGTGTAG | -0.128
TAAACGTA | 0.172
ATCTCGCG | 0.256
CTAGTTGC | 0.0214
CATCCTGC | 0.0554

Sequence | PBM E-score
AAAAGAAG | 0.0683
CATTAATG | 0.198
ACTGATTA | 0.265
ATCGCGAT | 0.237
AAACGGAA | 0.266
TTGCGCAA | 0.258
AGAGACCT | -0.104
TCGCAGAA | -0.192
ATTAATCC | 0.161
ACGCGCTA | 0.109
TACATTAA | 0.26
AGTTAGTA | 0.0725
AACGAAAC | 0.187
TCGTTAGA | 0.0445
CAAGATTG | -0.0156
ATATTTAC | 0.228
CATTCGTC | 0.0375
CAATCGGA | 0.259
ATGGTCTC | 0.102
AGAAGGCT | -0.299
